Results: PubChem BioAssay (EPA / NIEHS)
The source made the active and inactive calls. The calls were made as follows: active = hit-call score of the fitted dose curve at least 0.9, where 1 is the maximum; inactive = score below 0.9.

assay: CCTE_Harrill_HTTr_Apoptosis_MCF7: CCTE's 6-hour Apoptosis Assessment for the High-Throughput Transcriptomics (HTTr) Platform, in MCF-7 cells cultured in DMEM + 10% fetal bovine serum, Harrill Lab (AID 2284011)
In short: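 Read-out: CellEvent Caspase 3/7 Green signal by high content imaging, gain-of-signal indicating apoptosis. MCF-7 cells, DMEM + 10% FBS, eight-point dilution series, 6 h exposure. Curves fitted bidirectionally relative to DMSO negative control.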

Structure (SMILES)	outcome
CC12CC1(C)C(=O)N(c1cc(Cl)cc(Cl)c1)C2=O (stereo not drawn)	inactive
C[C@]12CCC(=O)C[C@@H]1CC[C@@H]1[C@@H]2CC[C@]2(C)[C@@H](O)CC[C@@H]12	inactive
Cc1ccc2ccccc2c1C	inactive
CC(C)(OO)c1ccccc1	inactive
O=C(O)C(Cl)(Cl)Cl	inactive
ClC1(Cl)C2(Cl)C3(Cl)C4(Cl)C(Cl)(Cl)C5(Cl)C3(Cl)C1(Cl)C5(Cl)C24Cl (stereo not drawn)	inactive
CC(C)c1cccc(C(C)C)c1O	inactive
CC(C)(C)CC(C)(C)c1ccc(O)cc1	inactive
COP(=O)(OC)O/C(=C\Cl)c1cc(Cl)c(Cl)cc1Cl	inactive
COP(=S)(OC)Oc1ccc(Sc2ccc(OP(=S)(OC)OC)cc2)cc1	inactive
C[C@H]1O[C@@H](O[C@H]2[C@@H](O)C[C@H](O[C@H]3[C@@H](O)C[C@H](O[C@H]4CC[C@@]5(C)[C@H](CC[C@@H]6[C@@H]5CC[C@]5(C)[C@@H](C7=CC(=O)OC7)CC[C@]65O)C4)O[C@@H]3C)O[C@@H]2C)C[C@H](O)[C@@H]1O	inactive
CC(=O)[O][Hg][c]1ccccc1	inactive
CC(C)(c1ccccc1)c1ccc(O)c(C(C)(C)c2ccccc2)c1	inactive
CCOP(=S)(OCC)SCSP(=S)(OCC)OCC	inactive
CC(C)CCCCCCOC(=O)c1ccccc1C(=O)OCCCCCCC(C)C	inactive
CCC(C)(C)c1ccc(O)c(C(C)(C)CC)c1	inactive
O=C1C2(Cl)C3(Cl)C4(Cl)C(Cl)(Cl)C5(Cl)C3(Cl)C1(Cl)C5(Cl)C24Cl (stereo not drawn)	inactive
COP(=S)(OC)Oc1cc(Cl)c(Cl)cc1Cl	inactive
